Laboratory results taken from PubChem BioAssay (EPA / NIEHS).
Calls of active or inactive are those of the source. How the source made its calls: active means hit-call score of the fitted dose curve at least 0.9, where 1 is the maximum; inactive means score below 0.9.

Legend:
[1] = read-out: C-C motif chemokine 2 (Homo sapiens) (UniProt P13500); assay: BSK_KF3CT_MCP1: BioMAP Diversity Plus: KF3CT Assay for Monocyte Chemoattractant Protein 1 (MCP1/CCL2) Biomarker Activity (AID 2283073); conditions: primary human keratinocytes with fibroblasts; actives raise or lower the signal
Summary of the method: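 Human keratinocyte–foreskin fibroblast co-culture; MCP-1 measured by ELISA 24 h after dosing. Bidirectional fit vs DMSO; cytotoxicity tracked by SRB total protein in parallel cultures.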

[2] = read-out: Matrix Metallopeptidase 9 (MMP9), MMP9 (gene 4318); assay: BSK_KF3CT_MMP9: BioMAP Diversity Plus: KF3CT Assay for Matrix Metallopeptidase 9 (MMP9) Biomarker Activity (AID 2283074); conditions: primary human keratinocytes with fibroblasts; actives raise or lower the signal;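 on AC50: MMP9 protein level quantified by ELISA in the co-culture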
Summary of the method: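 MMP-9 quantified by ELISA after 24 h chemical treatment of primary human skin keratinocyte/fibroblast co-cultures; gain or loss fitted against DMSO, with parallel SRB staining (0.1% SRB, 560 nm) for overt cytotoxicity.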

[3] = read-out: urokinase plasminogen activator (uPA), PLAU (gene 5328); assay: BSK_KF3CT_uPA: BioMAP Diversity Plus: KF3CT Assay for urokinase plasminogen activator (uPA) Biomarker Activity (AID 2283075); conditions: primary human keratinocytes with fibroblasts; actives raise or lower the signal
Summary of the method: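 ELISA read-out of uPA 24 h after dosing human skin keratinocytes co-cultured with foreskin fibroblasts. Signal change fitted both ways relative to DMSO; sulforhodamine B on parallel cultures marks overt cytotoxicity.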

CD40, CD40 (gene 958) [4] = assay: BSK_LPS_CD40: BioMAP Diversity Plus: LPS Assay for CD40 Biomarker Activity (AID 2283076); conditions: primary human HUVEC with PBMC; actives raise or lower the signal
Summary of the method: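 HUVEC plus PBMC co-culture stimulated with LPS; CD40 quantified by ELISA 24 h after compound dosing. Fitting was bidirectional relative to DMSO. SRB staining of parallel cultures flagged overt cytotoxicity.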

[5] = read-out: E-selectin (Homo sapiens) (UniProt P16581); assay: BSK_LPS_Eselectin: BioMAP Diversity Plus: LPS Assay for Eselectin Biomarker Activity (AID 2283077); conditions: primary human HUVEC with PBMC; actives raise or lower the signal
Summary of the method: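 Human umbilical vein endothelial cells co-cultured with PBMC under LPS stimulation; cell-surface E-selectin measured by ELISA 24 h after dosing. Change in either direction versus DMSO, with SRB total-protein staining in parallel cultures for cytotoxicity.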

[6] = read-out: Interleukin-8 (IL8), CXCL8 (gene 3576); assay: BSK_LPS_IL8: BioMAP Diversity Plus: LPS Assay for Interleukin-8 (IL8) Biomarker Activity (AID 2283078); conditions: primary human HUVEC with PBMC; actives raise or lower the signal
Summary of the method: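 Human umbilical vein endothelial cells co-cultured with PBMC, LPS-stimulated, exposed to compound for 24 h. IL-8 quantified by ELISA; fitted in both directions against DMSO, with SRB total-protein staining of parallel cultures for cytotoxicity.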

[7] = BSK_LPS_SRB: Viability Assessment in the BioMAP Diversity Plus: LPS Assay (AID 2283079); conditions: primary human HUVEC with PBMC;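 further: total protein by sulforhodamine B absorbance as a cytotoxicity measure; measured one day after compound addition; fitted in both directions against DMSO so loss or gain of signal counts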
Summary of the method: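 Co-culture of human umbilical vein endothelial cells and PBMC, read 24 h after dosing. Total protein by 0.1% SRB staining after 10% TCA fixation, absorbance at 560 nm; bidirectional fit against DMSO.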

[8] = read-out: Interleukin-1 alpha (IL1a), IL1A (gene 3552); assay: BSK_LPS_IL1a: BioMAP Diversity Plus: LPS Assay for Interleukin-1 alpha (IL1a) Biomarker Activity (AID 2283080); conditions: primary human HUVEC with PBMC; actives raise or lower the signal
Summary of the method: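 Human umbilical vein endothelial cells co-cultured with PBMC and stimulated with LPS; IL-1a measured by ELISA 24 h after dosing. Bidirectional fitting against DMSO; cytotoxicity checked by SRB staining in parallel cultures.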

[9] = read-out: Monocyte Chemoattractant Protein-1 (MCP1), CCL2 (gene 6347); assay: BSK_LPS_MCP1: BioMAP Diversity Plus: LPS Assay for Monocyte Chemoattractant Protein-1 (MCP1) Biomarker Activity (AID 2283081); conditions: primary human HUVEC with PBMC; actives raise or lower the signal;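 on AC50: secreted MCP-1 protein quantified by ELISA in culture supernatant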
Summary of the method: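 Human umbilical vein endothelial cells co-cultured with PBMC, LPS-stimulated; secreted MCP-1 measured by ELISA 24 h after compound addition. Bidirectional curve fitting against DMSO baseline; SRB total-protein staining in parallel cultures for cytotoxicity.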

[10] = BSK_LPS_PGE2: BioMAP Diversity Plus: LPS Assay for Prostaglandin E2 (PGE2) Biomarker Activity (AID 2283082); conditions: primary human HUVEC with PBMC; actives raise or lower the signal;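 on AC50: secreted prostaglandin E2 measured by ELISA in LPS-stimulated co-culture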
Summary of the method: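 Compounds were added to the LPS co-culture of endothelium and PBMC, and PGE2 was measured by ELISA after 24 h. Responses in either direction were fitted with DMSO as baseline.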

[11] = read-out: Macrophage colony-stimulating factor (MCSF), CSF1 (gene 1435); assay: BSK_LPS_MCSF: BioMAP Diversity Plus: LPS Assay for Macrophage colony-stimulating factor (MCSF) Biomarker Activity (AID 2283083); conditions: primary human HUVEC with PBMC; actives raise or lower the signal
Summary of the method: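 HUVEC–PBMC co-culture, M-CSF measured by ELISA 24 h after chemical dosing. Fitted in both directions relative to DMSO as negative control; overt cytotoxicity assessed by SRB total-protein staining in parallel cultures.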

[12] = read-out: Tissue Factor, F3 (gene 2152); assay: BSK_LPS_TissueFactor: BioMAP Diversity Plus: LPS Assay for Tissue Factor Biomarker Activity (AID 2283084); conditions: primary human HUVEC with PBMC; actives raise or lower the signal
Summary of the method: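 Human umbilical vein endothelial cells co-cultured with PBMC were dosed with compound. Cell-surface CD142 was measured by ELISA 24 h later. Activity was fitted bidirectionally against DMSO, with SRB total-protein staining in parallel cultures for cytotoxicity.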

[13] = read-out: Tumor necrosis factor (Homo sapiens) (UniProt P01375); assay: BSK_LPS_TNFa: BioMAP Diversity Plus: LPS Assay for Tumour Necrosis Factor alpha (TNFa) Biomarker Activity (AID 2283085); conditions: primary human HUVEC with PBMC; actives raise or lower the signal;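 on AC50: TNFa protein level quantified by ELISA in the co-culture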
Summary of the method: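 Cells (umbilical vein endothelium plus peripheral blood mononuclear cells) were dosed with chemical, incubated 24 h, then TNFa was quantified by ELISA; values derive from bidirectional fitting with DMSO as baseline.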

[14] = read-out: Vascular cell adhesion molecule 1 (VCAM1), VCAM1 (gene 7412); assay: BSK_LPS_VCAM1: BioMAP Diversity Plus: LPS Assay for Vascular cell adhesion molecule 1 (VCAM1) Biomarker Activity (AID 2283086); conditions: primary human HUVEC with PBMC; actives raise or lower the signal
Summary of the method: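 Cells are dosed in an LPS-stimulated endothelial/mononuclear co-culture and, after 24 h, VCAM-1 is quantified by ELISA. Activity in either direction is fitted relative to the DMSO negative control.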

CD40, CD40 (gene 958) [15] = assay: BSK_SAg_CD40: BioMAP Diversity Plus: SAg Assay for CD40 Biomarker Activity (AID 2283088); conditions: primary human HUVEC with PBMC; actives raise or lower the signal
Summary of the method: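 HUVEC plus PBMC co-culture, superantigen-activated, with CD40 read by ELISA 24 h after dosing. Curves fitted in both directions against DMSO. Overt cytotoxicity checked by parallel SRB total-protein staining.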

CD69, CD69 (gene 969) = assay: BSK_SAg_CD69: BioMAP Diversity Plus: SAg Assay for CD69 Biomarker Activity (AID 2283089); conditions: primary human HUVEC with PBMC; actives raise or lower the signal;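 on AC50: cell surface CD69 protein quantified by ELISA with fluorescence detection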
Summary of the method: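 Primary human vascular co-culture (umbilical vein endothelium with peripheral blood mononuclear cells) exposed to test chemical for 24 h. CD69 levels quantified by fluorescence ELISA; DMSO served as negative control for bidirectional fitting.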

[16] = read-out: Monocyte Chemoattractant Protein-1 (MCP1), CCL2 (gene 6347); assay: BSK_SAg_MCP1: BioMAP Diversity Plus: SAg Assay for Monocyte Chemoattractant Protein-1 (MCP1) Biomarker Activity (AID 2283090); conditions: primary human HUVEC with PBMC; actives raise or lower the signal
Summary of the method: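 Values derive from bidirectional fitting of ELISA-measured MCP1 against DMSO controls. Readings were taken 24 h after dosing human vascular endothelial cells co-cultured with peripheral blood mononuclear cells under superantigen stimulation.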

[17] = read-out: E-selectin (Homo sapiens) (UniProt P16581); assay: BSK_SAg_Eselectin: BioMAP Diversity Plus: SAg Assay for Eselectin Biomarker Activity (AID 2283091); conditions: primary human HUVEC with PBMC; actives raise or lower the signal
Summary of the method: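 Human umbilical vein endothelial cells co-cultured with peripheral blood mononuclear cells, SAg system. E-selectin is measured by ELISA 24 h after dosing and fitted bidirectionally against DMSO. Cytotoxicity is checked by SRB staining of parallel cultures.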

[18] = read-out: Monokine induced gamma interferon (MIG), CXCL9 (gene 4283); assay: BSK_SAg_MIG: BioMAP Diversity Plus: SAg Assay for Monokine induced gamma interferon (MIG) Biomarker Activity (AID 2283092); conditions: primary human HUVEC with PBMC; actives raise or lower the signal
Summary of the method: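 Endothelial cells and PBMC were co-cultured, exposed to test chemicals, and sampled 24 h later. MIG was measured by ELISA, and responses were fitted in both directions relative to DMSO.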

CD38, CD38 (gene 952) = assay: BSK_SAg_CD38: BioMAP Diversity Plus: SAg Assay for CD38 Biomarker Activity (AID 2283087); conditions: primary human HUVEC with PBMC; actives raise or lower the signal
Summary of the method: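 CD38 quantified by ELISA (fluorescence) in a superantigen-activated endothelial cell–PBMC co-culture at 24 h post-dose. Activity fitted in both directions relative to DMSO; parallel SRB and Alamar Blue cytotoxicity read-outs.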

Measured: AC50

Tumor necrosis factor (Homo sapiens), sequence (P01375 whole entry, looked up): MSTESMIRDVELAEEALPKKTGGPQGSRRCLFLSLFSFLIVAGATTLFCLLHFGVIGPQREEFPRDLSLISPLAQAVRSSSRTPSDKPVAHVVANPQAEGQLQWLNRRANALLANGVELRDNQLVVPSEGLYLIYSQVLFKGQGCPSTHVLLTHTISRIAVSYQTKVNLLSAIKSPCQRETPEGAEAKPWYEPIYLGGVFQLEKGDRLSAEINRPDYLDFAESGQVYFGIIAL
E-selectin (Homo sapiens), sequence (P16581 whole entry, looked up): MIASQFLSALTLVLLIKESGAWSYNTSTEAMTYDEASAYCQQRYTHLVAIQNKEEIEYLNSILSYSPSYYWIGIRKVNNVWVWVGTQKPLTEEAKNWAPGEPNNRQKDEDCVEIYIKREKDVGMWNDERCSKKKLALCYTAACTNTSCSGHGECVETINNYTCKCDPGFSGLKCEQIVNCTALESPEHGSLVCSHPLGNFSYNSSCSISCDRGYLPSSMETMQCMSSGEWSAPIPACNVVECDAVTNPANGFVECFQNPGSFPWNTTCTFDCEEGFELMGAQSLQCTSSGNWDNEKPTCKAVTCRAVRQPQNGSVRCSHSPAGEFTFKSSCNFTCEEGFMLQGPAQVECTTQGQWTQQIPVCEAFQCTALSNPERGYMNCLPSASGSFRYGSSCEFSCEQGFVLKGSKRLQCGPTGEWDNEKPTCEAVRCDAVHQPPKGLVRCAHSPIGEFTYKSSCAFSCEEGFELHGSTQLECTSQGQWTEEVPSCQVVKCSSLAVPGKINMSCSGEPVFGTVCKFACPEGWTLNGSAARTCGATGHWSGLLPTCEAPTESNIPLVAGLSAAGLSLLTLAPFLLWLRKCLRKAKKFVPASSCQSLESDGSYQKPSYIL

CC(C)c1nnc2ccc(-c3ocnc3-c3cc(F)ccc3F)cn12
active: [5] 0.248 µM | [6] 0.148 µM | [8] 0.148 µM | [9] 4.6 µM | [10] 0.346 µM | [12] 0.356 µM | [13] 0.148 µM | [14] 0.979 µM | CD69, CD69 (gene 969) 3.59 µM | [16] 3.97 µM | [17] 10.6 µM
inactive: [1] | [2] | [3] | CD40, CD40 (gene 958) [4] | [7] | [11] | CD40, CD40 (gene 958) [15] | [18]

CCCCCCCCN(C)C
inactive: [1] | [2] | [3] | CD40, CD40 (gene 958) [4] | [5] | [6] | [7] | [8] | [9] | [10] | [11] | [12] | [13] | [14] | CD38, CD38 (gene 952) | CD40, CD40 (gene 958) [15] | CD69, CD69 (gene 969) | [16] | [17] | [18]

NC(=O)N1c2ccccc2C=Cc2ccccc21
inactive: [1] | [2] | [3] | CD40, CD40 (gene 958) [4] | [5] | [6] | [7] | [8] | [9] | [10] | [11] | [12] | [13] | [14] | CD38, CD38 (gene 952) | CD40, CD40 (gene 958) [15] | CD69, CD69 (gene 969) | [16] | [17] | [18]

O=C(Cl)C(F)(F)C(F)(F)C(F)(F)C(=O)Cl
inactive: [1] | [2] | [3] | CD40, CD40 (gene 958) [4] | [5] | [6] | [7] | [8] | [9] | [10] | [11] | [12] | [13] | [14] | CD40, CD40 (gene 958) [15] | CD69, CD69 (gene 969) | [16] | [17] | [18]

C=CCc1cc(S(=O)(=O)c2ccc(O)c(CC=C)c2)ccc1O
active: [1] 24.4 µM | [2] 10.3 µM | [3] 30.4 µM | CD40, CD40 (gene 958) [4] 11.7 µM | [5] 29.2 µM | [6] 16.2 µM | [7] 14.7 µM | [8] 30.6 µM | [9] 15.8 µM | [10] 32.3 µM | [11] 28.6 µM | [12] 32.7 µM | [13] 29.8 µM | [14] 30 µM | CD40, CD40 (gene 958) [15] 11.6 µM | CD69, CD69 (gene 969) 24.3 µM | [16] 15.1 µM | [17] 13.8 µM | [18] 34.8 µM

O=C(O)[C@H](O)[C@@H](O)C(=O)O
inactive: [1] | [2] | [3] | CD40, CD40 (gene 958) [4] | [5] | [6] | [7] | [8] | [9] | [10] | [11] | [12] | [13] | [14] | CD40, CD40 (gene 958) [15] | CD69, CD69 (gene 969) | [16] | [17] | [18]

NC(=O)N(O)[C@@H]1COc2cc(OCc3ccccc3)ccc21
active: [10] 3.45 µM
inactive: [1] | [2] | [3] | CD40, CD40 (gene 958) [4] | [5] | [6] | [7] | [8] | [9] | [11] | [12] | [13] | [14] | CD38, CD38 (gene 952) | CD40, CD40 (gene 958) [15] | CD69, CD69 (gene 969) | [16] | [17] | [18]
